Measurements taken from the supplement of paper PMC3545927.
This is one part of the list. No count for the full screen is at hand.

Molecular target: furin, P09958
Experiment: furin cleavage Z-score vs untreated control; higher = more cleavage, active = 3.5 or more, inactive = 1 or less, 8 variable residues between constant flanks
Method in brief: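 Furin-free reactions served as the baseline for the cleavage Z-score, which is the log read count lowess-adjusted and scaled by median absolute deviation. Counts came from released DNA, adapter-tagged by PCR and sequenced. Purified furin had cut 8-mer peptides fused to a cDNA oligonucleotide on magnetic beads during 7.5, 15 or 30 min at 1:10 enzyme:substrate.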
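Further: purified furin at 1:10 enzyme:substrate in 50 mM HEPES pH 7.5.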

Sequence of furin, P09958 (P09958 whole entry): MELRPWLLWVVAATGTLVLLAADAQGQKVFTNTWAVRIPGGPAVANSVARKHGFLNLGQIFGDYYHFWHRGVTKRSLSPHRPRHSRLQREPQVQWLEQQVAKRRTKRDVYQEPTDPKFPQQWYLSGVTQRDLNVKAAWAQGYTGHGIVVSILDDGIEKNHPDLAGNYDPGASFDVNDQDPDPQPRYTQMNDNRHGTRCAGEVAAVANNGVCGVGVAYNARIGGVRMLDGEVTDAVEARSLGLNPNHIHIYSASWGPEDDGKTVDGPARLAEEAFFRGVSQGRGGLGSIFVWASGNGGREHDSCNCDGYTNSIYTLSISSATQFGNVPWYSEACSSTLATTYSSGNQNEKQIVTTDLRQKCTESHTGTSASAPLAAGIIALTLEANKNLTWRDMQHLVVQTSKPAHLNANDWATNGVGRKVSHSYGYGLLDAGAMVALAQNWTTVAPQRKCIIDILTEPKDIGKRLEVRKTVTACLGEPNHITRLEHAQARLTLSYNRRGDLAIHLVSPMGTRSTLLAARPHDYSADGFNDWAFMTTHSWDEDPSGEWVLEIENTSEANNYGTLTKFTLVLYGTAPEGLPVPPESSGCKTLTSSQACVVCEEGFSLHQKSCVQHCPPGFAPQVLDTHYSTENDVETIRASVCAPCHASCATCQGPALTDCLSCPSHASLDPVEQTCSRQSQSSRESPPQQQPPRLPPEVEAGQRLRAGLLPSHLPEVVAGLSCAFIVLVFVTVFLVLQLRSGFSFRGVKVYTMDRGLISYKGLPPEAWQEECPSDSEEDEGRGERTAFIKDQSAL

Sequence: CAEVVTHTWVAGNASASA [HC149]
- furin cleavage Z-score (7.5 min): -0.408 (inactive)
- furin cleavage Z-score (15 min): -0.439 (inactive)
- furin cleavage Z-score (30 min): 0.597 (inactive)

Sequence: CALAYGLRSKAGNASASA [TR9]
- furin cleavage Z-score (7.5 min): -0.353 (inactive)
- furin cleavage Z-score (15 min): 0.335 (inactive)
- furin cleavage Z-score (30 min): -1.59 (inactive)

Sequence: CASTYCSAHLAGNASASA [HC2509]
- furin cleavage Z-score (7.5 min): -0.262 (inactive)
- furin cleavage Z-score (15 min): -0.642 (inactive)
- furin cleavage Z-score (30 min): 2.3

Sequence: CAEVHCHRPSAGNASASA [HC2355]
- furin cleavage Z-score (7.5 min): 1.25
- furin cleavage Z-score (15 min): 0.809 (inactive)
- furin cleavage Z-score (30 min): 1.14

Sequence: CAVAVEPVVFAGNASASA [HC645]
- furin cleavage Z-score (7.5 min): 1.23
- furin cleavage Z-score (15 min): -0.0223 (inactive)
- furin cleavage Z-score (30 min): -0.472 (inactive)

Sequence: CARTKRDVYQAGNASASA [FS-2825]
- furin cleavage Z-score (7.5 min): 9.66 (active)
- furin cleavage Z-score (15 min): 11.4 (active)
- furin cleavage Z-score (30 min): 9.76 (active)

Sequence: CARTKRYVVFAGNASASA [FS-2095]
- furin cleavage Z-score (7.5 min): 4.82 (active)
- furin cleavage Z-score (15 min): 4.06 (active)
- furin cleavage Z-score (30 min): 6.56 (active)

Sequence: CARKGRYKAFAGNASASA [FS-2960]
- furin cleavage Z-score (7.5 min): -0.402 (inactive)
- furin cleavage Z-score (15 min): -0.376 (inactive)
- furin cleavage Z-score (30 min): -0.0128 (inactive)

Sequence: CAEISVPAEIAGNASASA [HC1294]
- furin cleavage Z-score (7.5 min): -0.695 (inactive)
- furin cleavage Z-score (15 min): -1.61 (inactive)
- furin cleavage Z-score (30 min): -1.39 (inactive)

Sequence: CASTFCSAHLAGNASASA [HC2507]
- furin cleavage Z-score (7.5 min): -0.833 (inactive)
- furin cleavage Z-score (15 min): -0.376 (inactive)
- furin cleavage Z-score (30 min): -0.904 (inactive)

Sequence: CAQLEVVTSTAGNASASA [HC2282]
- furin cleavage Z-score (7.5 min): 0.398 (inactive)
- furin cleavage Z-score (15 min): 1.61
- furin cleavage Z-score (30 min): 0.854 (inactive)

Sequence: CAYLYGVGSSAGNASASA [HC511]
- furin cleavage Z-score (7.5 min): 0.568 (inactive)
- furin cleavage Z-score (15 min): -0.0293 (inactive)
- furin cleavage Z-score (30 min): 0.0874 (inactive)

Sequence: CASRRRTRRPAGNASASA [FS-873]
- furin cleavage Z-score (7.5 min): 0.729 (inactive)
- furin cleavage Z-score (15 min): 0.54 (inactive)
- furin cleavage Z-score (30 min): 0.884 (inactive)

Sequence: CAAPPRARRHAGNASASA [FS-975]
- furin cleavage Z-score (7.5 min): 8.59 (active)
- furin cleavage Z-score (15 min): 9.67 (active)
- furin cleavage Z-score (30 min): 6.85 (active)

Sequence: CAPPLRAWRHAGNASASA [HC1618]
- furin cleavage Z-score (7.5 min): -0.103 (inactive)
- furin cleavage Z-score (15 min): 0.906 (inactive)
- furin cleavage Z-score (30 min): -0.71 (inactive)

Sequence: CASRIRIERVAGNASASA [FS-1087]
- furin cleavage Z-score (7.5 min): 0.306 (inactive)
- furin cleavage Z-score (15 min): 3.11
- furin cleavage Z-score (30 min): 2.24

Sequence: CAARKMIGGHAGNASASA [HC623]
- furin cleavage Z-score (7.5 min): 0.0211 (inactive)
- furin cleavage Z-score (15 min): 1.66
- furin cleavage Z-score (30 min): 1.13

Sequence: CAARQRTRRHAGNASASA [FS-1112]
- furin cleavage Z-score (7.5 min): 11.1 (active)
- furin cleavage Z-score (15 min): 12.6 (active)
- furin cleavage Z-score (30 min): 10 (active)

Sequence: CASRRRFYRPAGNASASA [FS-506]
- furin cleavage Z-score (7.5 min): -1.15 (inactive)
- furin cleavage Z-score (15 min): 0.235 (inactive)
- furin cleavage Z-score (30 min): -2.19 (inactive)

Sequence: CASRRRARRHAGNASASA [FS-1416]
- furin cleavage Z-score (7.5 min): 7.59 (active)
- furin cleavage Z-score (15 min): 6.18 (active)
- furin cleavage Z-score (30 min): 7.01 (active)

Sequence: CASRRRMKRVAGNASASA [FS-1167]
- furin cleavage Z-score (7.5 min): 11 (active)
- furin cleavage Z-score (15 min): 12 (active)
- furin cleavage Z-score (30 min): 9.11 (active)

Sequence: CAEVLCHRPSAGNASASA [HC2345]
- furin cleavage Z-score (7.5 min): 1.1
- furin cleavage Z-score (15 min): -0.279 (inactive)
- furin cleavage Z-score (30 min): 0.507 (inactive)

Sequence: CAMEECSQHDAGNASASA [HC1771]
- furin cleavage Z-score (7.5 min): -0.304 (inactive)
- furin cleavage Z-score (15 min): 0.175 (inactive)
- furin cleavage Z-score (30 min): 0.222 (inactive)

Sequence: CAAVQTNWQKAGNASASA [HC1035]
- furin cleavage Z-score (7.5 min): 0.252 (inactive)
- furin cleavage Z-score (15 min): 0.157 (inactive)
- furin cleavage Z-score (30 min): -0.0579 (inactive)

Sequence: CAMYVGGVEHAGNASASA [HC476]
- furin cleavage Z-score (7.5 min): -0.473 (inactive)
- furin cleavage Z-score (15 min): -0.882 (inactive)
- furin cleavage Z-score (30 min): -0.205 (inactive)

Sequence: CATTPFSGSWAGNASASA [HC46]
- furin cleavage Z-score (7.5 min): -0.133 (inactive)
- furin cleavage Z-score (15 min): -0.615 (inactive)
- furin cleavage Z-score (30 min): -0.727 (inactive)

Sequence: CATPPRSKRVAGNASASA [FS-1096]
- furin cleavage Z-score (7.5 min): 4.55 (active)
- furin cleavage Z-score (15 min): 6.1 (active)
- furin cleavage Z-score (30 min): 4.13 (active)

Sequence: CAVVCCSMYYAGNASASA [HC2069]
- furin cleavage Z-score (7.5 min): -0.54 (inactive)
- furin cleavage Z-score (15 min): -0.258 (inactive)
- furin cleavage Z-score (30 min): -1.53 (inactive)

Sequence: CAYVQMVIIKAGNASASA [HC627]
- furin cleavage Z-score (7.5 min): -1.63 (inactive)
- furin cleavage Z-score (15 min): -1.94 (inactive)
- furin cleavage Z-score (30 min): -0.568 (inactive)

Sequence: CAAGTRTIASAGNASASA [HC703]
- furin cleavage Z-score (7.5 min): 0.83 (inactive)
- furin cleavage Z-score (15 min): 0.675 (inactive)
- furin cleavage Z-score (30 min): 0.11 (inactive)

Sequence: CAKQFRALRSAGNASASA [FS-1595]
- furin cleavage Z-score (7.5 min): 4.54 (active)
- furin cleavage Z-score (15 min): 5.86 (active)
- furin cleavage Z-score (30 min): 4.56 (active)

Sequence: CAAGRRALRSAGNASASA [FS-1182]
- furin cleavage Z-score (7.5 min): 4.32 (active)
- furin cleavage Z-score (15 min): 4.3 (active)
- furin cleavage Z-score (30 min): 3.06

Sequence: CAKNGRPLRSAGNASASA [FS-341]
- furin cleavage Z-score (7.5 min): 0.926 (inactive)
- furin cleavage Z-score (15 min): 2.59
- furin cleavage Z-score (30 min): 0.891 (inactive)

Sequence: CAQLVRALRSAGNASASA [FS-848]
- furin cleavage Z-score (7.5 min): 7.22 (active)
- furin cleavage Z-score (15 min): 7.99 (active)
- furin cleavage Z-score (30 min): 7.1 (active)

Sequence: CAGCPERLASAGNASASA [HC386]
- furin cleavage Z-score (7.5 min): 1.74
- furin cleavage Z-score (15 min): 0.605 (inactive)
- furin cleavage Z-score (30 min): -0.259 (inactive)

Sequence: CAREARAVIFAGNASASA [FS-3186]
- furin cleavage Z-score (7.5 min): -0.327 (inactive)
- furin cleavage Z-score (15 min): -0.0656 (inactive)
- furin cleavage Z-score (30 min): 2.23

Sequence: CAVYARVSRFAGNASASA [FS-517]
- furin cleavage Z-score (7.5 min): 0.958 (inactive)
- furin cleavage Z-score (15 min): 0.514 (inactive)
- furin cleavage Z-score (30 min): 2.26

Sequence: CASRLRFDRFAGNASASA [FS-505]
- furin cleavage Z-score (7.5 min): -0.495 (inactive)
- furin cleavage Z-score (15 min): 0.902 (inactive)
- furin cleavage Z-score (30 min): -0.181 (inactive)

Sequence: CALRIRNVRFAGNASASA [FS-1465]
- furin cleavage Z-score (7.5 min): 2.76
- furin cleavage Z-score (15 min): 6.35 (active)
- furin cleavage Z-score (30 min): 7.62 (active)

Sequence: CAVYVRVSRFAGNASASA [FS-518]
- furin cleavage Z-score (7.5 min): 3.44
- furin cleavage Z-score (15 min): 4.83 (active)
- furin cleavage Z-score (30 min): 6.25 (active)

Sequence: CAVRARFVRFAGNASASA [FS-1433]
- furin cleavage Z-score (7.5 min): 9.46 (active)
- furin cleavage Z-score (15 min): 9.43 (active)
- furin cleavage Z-score (30 min): 8.99 (active)

Sequence: CAVRCCSMSYAGNASASA [HC2013]
- furin cleavage Z-score (7.5 min): 0.204 (inactive)
- furin cleavage Z-score (15 min): -0.014 (inactive)
- furin cleavage Z-score (30 min): 0.753 (inactive)

Sequence: CAALEVVTSTAGNASASA [HC2263]
- furin cleavage Z-score (7.5 min): 0.411 (inactive)
- furin cleavage Z-score (15 min): -0.918 (inactive)
- furin cleavage Z-score (30 min): -0.927 (inactive)
